A number with no mark means an inactive call. Calls of active or inactive are those of the source. The call rests on the fitted dose curve; in most records, active means well fitted curve in the direction sought with a large enough effect in the repeat runs; inconclusive means weak or mixed curves; inactive means flat fitted curve, though single readings scatter.

The values below come from PubChem BioAssay (Tox21).
On the % scale 0 is the no-effect control and ±100 the full control effect.

A short description of one experiment: qHTS assay to test for compound auto fluorescence at 535 nm (green) in HEK293 cells (AID 720680). The settings on record: green autofluorescence 485/535 nm; series mostly up to 91.3 µM; fluorescence, % of fluorescein: at the top concentration. A general note: Quantitative high-throughput screening tests each substance at several concentrations.
On to `CN1CCN(c2c(F)cc3c(=O)c(C(=O)O)cn4c3c2SCC4)CC1`, for which the “fluorescence, % of fluorescein” value is -0.114% [at 46 µM].
Consider `CC(C)(C)C1CCCCC1=O` (configuration not stated), for which the “fluorescence, % of fluorescein” value was 0.0471%.
Same read-out and setting: to `CC1(C)C(=O)N(Cl)C(=O)N1Br` belongs 0.0487%; to `Cc1c(N)cccc1N`, 0.609% [at 95.7 µM].
Still for that read-out and setting: to `CC(=O)Nc1ccc(C)c(Cl)c1` belongs -0.148%.
In the case of `CN(C)CCOc1ccccc1Cc1ccccc1`, the “fluorescence, % of fluorescein” value was -0.299% [at 46 µM].
The same measure, in the same setting: to `CC(C)C(=O)OCC(C)(C)C(O)C(C)C` (configuration not stated) belongs 0.0223%; to `OCCN1CCN(CCO)CC1`, -0.0237% [at 95.7 µM]; to `Cc1nnc(SCC2=C(C(=O)O)N3C(=O)[C@@H](NC(=O)Cn4cnnn4)[C@H]3SC2)s1`, 0.0157% [at 46 µM].
On the same count and under the same terms, to `CS(=O)(=O)c1ccc([C@@H](O)[C@@H](CF)NC(=O)C(Cl)Cl)cc1` belongs 0.0111% [at 18.6 µM].
The same measure, in the same setting: for `CCCCC1CCC(=O)O1` (configuration not stated) the value was 0.0354%; for `NC/C=C/C(=O)O`, 0.0321% [at 46 µM].

Another experiment can be described thus: qHTS assay to test for compound auto fluorescence at 460 nm (blue) in HEK293 cell free culture (AID 720681). The conditions noted are these: cell-free medium, autofluorescence 405/460 nm (blue); series mostly up to 91.3 µM; fluorescence, % of fluorescent control: at the top concentration. In short, it runs like this:
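Compounds were added to cell-free DMEM with 10% FBS and fluorescence read directly. The blue channel used 405 nm excitation and 460 nm emission, with triamterene as the reference fluorophore.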
On to `FC(F)(F)c1ccccc1`, for which the “fluorescence, % of fluorescent control” value is -0.132%.
For `Cc1ccc([N+](=O)[O-])cc1Cl`, the “fluorescence, % of fluorescent control” value is 0.0045% [at 95.7 µM].
As to `NC(=O)Cc1cccc(C(=O)c2ccccc2)c1N`, the “fluorescence, % of fluorescent control” value was -0.0155% [at 46 µM].
On to `CN(C)CC[C@@H](c1ccc(Cl)cc1)c1ccccn1`, for which the “fluorescence, % of fluorescent control” value was -0.0952% [at 46 µM].
Consider `COc1cc(C)ccc1C(C)C`, for which the “fluorescence, % of fluorescent control” value was 0.0155%.
The same measure, in the same setting: to `CCCCC(CC)COC(=O)COc1cc(Cl)c(Cl)cc1Cl` (configuration not stated) belongs 0.0435%.
The same measure, in the same setting: for `CCOc1ccc(NC(N)=O)cc1` the value was 0.112%.
In the case of `C1CCOC1`, the “fluorescence, % of fluorescent control” value is 0.0861% [at 95.7 µM].
Take `C=C(C)C(=O)OCCOP(=O)(O)O`: the “fluorescence, % of fluorescent control” value is 0.0987% [at 95.7 µM].
Turning to `C=Cc1ccccc1`, the compound was classed as inactive.
Turning to `CC/C=C\CCOC(=O)CCCCC`, the “fluorescence, % of fluorescent control” value was -0.0436%.
On the same count and under the same terms, for `CC1CN(c2ccccc2)NC1=O` (configuration not stated) the value was 0.042%; for `Cc1c(C(=O)NCCO)[n+](=O)c2ccccc2n1[O-]`, 0.0303% [at 46 µM]; for `Cc1cc(S(=O)(=O)O)c(N)cc1Cl`, 0.0408%.
The same measure, in the same setting: for `NC1=NCC2c3ccccc3Cc3ccccc3N12` (configuration not stated) the value was -0.165% [at 46 µM].
With `CCc1nnc(NS(=O)(=O)c2ccc(N)cc2)s1`, the “fluorescence, % of fluorescent control” value was -0.0152% [at 46 µM].
The same measure, in the same setting: to `COc1ccc(Nc2ccc(OC)cc2)cc1` belongs -0.0517% [at 95.7 µM]; to `O=C(O[C@@H](C(=O)O)[C@@H](OC(=O)c1ccccc1)C(=O)O)c1ccccc1`, -0.273% [at 95.7 µM]; to `CCCCC(=O)O[C@]1(C(=O)CO)[C@H](C)C[C@H]2[C@@H]3CCC4=CC(=O)C=C[C@]4(C)[C@@]3(F)[C@@H](O)C[C@@]21C`, 0.0914% [at 46 µM].
As for `C[C@@H]1CN(c2c(F)c(N)c3c(=O)c(C(=O)O)cn(C4CC4)c3c2F)C[C@H](C)N1`, the “fluorescence, % of fluorescent control” value is 0.0294% [at 46 µM].
Same read-out and setting: to `NNS(=O)(=O)c1ccc(Oc2ccc(S(=O)(=O)NN)cc2)cc1` belongs -0.109%.
As to `CCN(CC)C(=O)N(CC)CC`, the “fluorescence, % of fluorescent control” value was -0.005%.
Turning to `Cc1ccsc1C(=CCCN1CCC[C@@H](C(=O)O)C1)c1sccc1C`, the “fluorescence, % of fluorescent control” value was -0.0794% [at 46 µM].
Same read-out and setting: to `CN1CCN(c2c(F)cc3c(=O)c(C(=O)O)cn4c3c2SCC4)CC1` belongs 0.462% [at 46 µM].
On the same count and under the same terms, to `CC(C)(C)C1CCCCC1=O` (configuration not stated) belongs 0.0011%.
Same read-out and setting: for `CC1(C)C(=O)N(Cl)C(=O)N1Br` the value was -0.0764%; for `Cc1c(N)cccc1N`, 0.664% [at 95.7 µM]; for `CC(=O)Nc1ccc(C)c(Cl)c1`, 0.139%.
On to `CN(C)CCOc1ccccc1Cc1ccccc1`, for which the “fluorescence, % of fluorescent control” value is -0.0229% [at 46 µM].
Take `CC(C)C(=O)OCC(C)(C)C(O)C(C)C` (configuration not stated): the “fluorescence, % of fluorescent control” value was 0.0441%.
Turning to `OCCN1CCN(CCO)CC1`, the “fluorescence, % of fluorescent control” value is -0.0103% [at 95.7 µM].
With `Cc1nnc(SCC2=C(C(=O)O)N3C(=O)[C@@H](NC(=O)Cn4cnnn4)[C@H]3SC2)s1`, the “fluorescence, % of fluorescent control” value was 0.0952% [at 46 µM].
Consider `CS(=O)(=O)c1ccc([C@@H](O)[C@@H](CF)NC(=O)C(Cl)Cl)cc1`, for which the fluorescence, % of fluorescent control is 0.0627% [at 18.6 µM].
On the same count and under the same terms, for `CCCCC1CCC(=O)O1` (configuration not stated) the value was -0.01%; for `NC/C=C/C(=O)O`, 0.0444% [at 46 µM].

Another experiment is described as follows: qHTS assay to test for compound auto fluorescence at 535 nm (green) in HEK293 cell free culture (AID 720682). The settings on record: cell-free medium, green autofluorescence 485/535 nm, active compounds read high; series mostly up to 91.3 µM; activity change: at the top concentration. In short, it runs like this: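 Fluorescein serves as the green reference fluorophore; each compound's intrinsic emission at 535 nm (excitation 485 nm) is reported as an equivalent amount of that dye, measured in serum-containing DMEM without cells.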
On to `FC(F)(F)c1ccccc1`, for which the “activity change” value is -0.0069%.
Turning to `NC(=O)Cc1cccc(C(=O)c2ccccc2)c1N`, the “activity change” value was -0.0145% [at 46 µM].
On the same count and under the same terms, for `CN(C)CC[C@@H](c1ccc(Cl)cc1)c1ccccn1` the value was -0.0554% [at 46 µM].
Take `COc1cc(C)ccc1C(C)C`: the “activity change” value was 0.0988%.
The same measure, in the same setting: for `CCCCC(CC)COC(=O)COc1cc(Cl)c(Cl)cc1Cl` (configuration not stated) the value was -0.0094%; for `C1CCOC1`, 0.18% [at 95.7 µM]; for `C=C(C)C(=O)OCCOP(=O)(O)O`, 0.0215% [at 95.7 µM].
Take `C=Cc1ccccc1`: the compound was classed as inactive.
As for `CC/C=C\CCOC(=O)CCCCC`, the “activity change” value is 0.0096%.
Consider `CC1CN(c2ccccc2)NC1=O` (configuration not stated), for which the “activity change” value is 0.0067%.
Still for that read-out and setting: for `Cc1c(C(=O)NCCO)[n+](=O)c2ccccc2n1[O-]` the value was -0.0191% [at 46 µM]; for `NC1=NCC2c3ccccc3Cc3ccccc3N12` (configuration not stated), 0% [at 46 µM]; for `CCc1nnc(NS(=O)(=O)c2ccc(N)cc2)s1`, -0.0573% [at 46 µM].
Still for that read-out and setting: for `COc1ccc(Nc2ccc(OC)cc2)cc1` the value was 0.0422% [at 95.7 µM]; for `O=C(O[C@@H](C(=O)O)[C@@H](OC(=O)c1ccccc1)C(=O)O)c1ccccc1`, -0.0047% [at 95.7 µM]; for `CCCCC(=O)O[C@]1(C(=O)CO)[C@H](C)C[C@H]2[C@@H]3CCC4=CC(=O)C=C[C@]4(C)[C@@]3(F)[C@@H](O)C[C@@]21C`, -0.0394% [at 46 µM].
On the same count and under the same terms, to `C[C@@H]1CN(c2c(F)c(N)c3c(=O)c(C(=O)O)cn(C4CC4)c3c2F)C[C@H](C)N1` belongs 0.104% [at 46 µM]; to `NNS(=O)(=O)c1ccc(Oc2ccc(S(=O)(=O)NN)cc2)cc1`, 0.0552%.
With `CCN(CC)C(=O)N(CC)CC`, the “activity change” value was 0.0294%.
On the same count and under the same terms, to `Cc1ccsc1C(=CCCN1CCC[C@@H](C(=O)O)C1)c1sccc1C` belongs -0.0126% [at 46 µM]; to `CN1CCN(c2c(F)cc3c(=O)c(C(=O)O)cn4c3c2SCC4)CC1`, 0.0005% [at 46 µM].
Still for that read-out and setting: to `CC(C)(C)C1CCCCC1=O` (configuration not stated) belongs -0.0112%; to `CC1(C)C(=O)N(Cl)C(=O)N1Br`, 0.0055%.
Still for that read-out and setting: to `Cc1c(N)cccc1N` belongs 0.106% [at 95.7 µM]; to `CC(=O)Nc1ccc(C)c(Cl)c1`, 0.0265%.
Turning to `CN(C)CCOc1ccccc1Cc1ccccc1`, the “activity change” value is 0.0603% [at 46 µM].
Consider `CC(C)C(=O)OCC(C)(C)C(O)C(C)C` (configuration not stated), for which the “activity change” value is 0.0736%.
Turning to `OCCN1CCN(CCO)CC1`, the “activity change” value was 0.0115% [at 95.7 µM].
Consider `Cc1nnc(SCC2=C(C(=O)O)N3C(=O)[C@@H](NC(=O)Cn4cnnn4)[C@H]3SC2)s1`, for which the “activity change” value is 0.0053% [at 46 µM].
On the same count and under the same terms, for `CS(=O)(=O)c1ccc([C@@H](O)[C@@H](CF)NC(=O)C(Cl)Cl)cc1` the value was -0.0234% [at 18.6 µM].
